ALOX12 inh = blocks human arachidonate 12S-lipoxygenase | Potency, µM (titrated, usually from 108 µM), inactives show top-dose activity change, negative = inhibition, hits mostly inhibitors | 580,000 compounds, 1.1% hits | purified 12hLO, xylenol orange hydroperoxide absorbance | AID 1671190; further: potency means the concentration at half of the fitted maximal effect; on the % scale 0 is the no-effect control and ±100 the full control effect
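Hydroperoxide product was detected by ferrous iron/xylenol orange as the 573 to 405 nm absorbance ratio. Arachidonic acid at 40 uM (final) was turned over for 30 min at room temperature by 150 nM human 12hLO, pH 7.0 Hepes buffer, after 15 min compound preincubation.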
A549 viability = A549 cytotoxicity, counter-screen for Nrf2 inhibitors; AID 504648; Potency, µM (top dose mostly 46 µM), without a hit: at the highest dose activity change, negative = cytotoxicity, hits mostly inhibitors; A549 ARE-Fluc cells, CellTiter-Fluor viability, 18-24 h; 390,000 compounds, 0.16% hits; further: potency means the concentration at half of the fitted maximal effect; on the % scale 0 is the no-effect control and ±100 the full control effect
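A549 ARE_Fluc cells in 5% FBS OPTI-MEM were exposed to compounds in concentration-response for 18-24 h at 37 deg C. Viability was read by CellTiter-Fluor fluorescence (Ex 405/Em 525) after 30 min, before the luciferase read.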
LDHA block = inhibitors of human lactate dehydrogenase A; AID 1347041; activity change, % (values are at about 110 or 230 µM); purified LDHA, NADH/diaphorase-resazurin fluorescence; active compounds read low; 480,000 compounds, 0.15% hits; P00338; in the data active means activity change below about -30%; inconclusive means mostly about -25% to -30%;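 further: plate controls were DMSO wells for no effect and wells without enzyme for full effect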
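Enzyme activity of human lactate dehydrogenase 5 (2 nM; 0.06 mM NADH, 0.2 mM pyruvate, 5 min, RT) is measured via a resazurin/diaphorase fluorescence readout of residual NADH.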
IDH1 R132H inh = inhibitors of human mutant IDH1 R132H; O75874; IDH1-R132H enzyme, NADPH consumption, diaphorase/resazurin fluorescence; Potency, µM (highest dose often 76.6 µM), for the others: at the top dose activity change, negative = inhibition, most hits filed as inhibitors; 390,000 compounds, 0.093% hits; further: potency means the concentration at half of the fitted maximal effect; on the % scale 0 is the no-effect control and ±100 the full control effect; nearly all actives have a fitted effect of over 65% in size
Target sequence (O75874 whole entry R132H, stated change not applied): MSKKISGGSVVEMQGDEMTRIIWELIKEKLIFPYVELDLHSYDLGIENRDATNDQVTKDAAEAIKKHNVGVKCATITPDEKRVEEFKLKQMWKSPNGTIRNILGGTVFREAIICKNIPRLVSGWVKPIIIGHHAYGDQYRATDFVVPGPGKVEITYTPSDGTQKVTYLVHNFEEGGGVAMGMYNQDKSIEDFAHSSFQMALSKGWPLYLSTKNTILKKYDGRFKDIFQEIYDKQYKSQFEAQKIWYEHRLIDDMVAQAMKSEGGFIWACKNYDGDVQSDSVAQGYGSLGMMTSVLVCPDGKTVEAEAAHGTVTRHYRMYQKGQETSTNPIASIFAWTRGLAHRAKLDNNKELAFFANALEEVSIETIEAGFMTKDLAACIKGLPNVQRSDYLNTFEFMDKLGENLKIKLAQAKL
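IDH1-R132H (0.5 ug/mL dispensed) in pH 7.5 Tris buffer was preincubated 30 min with compound, then given a substrate mix of 0.016 mM NADPH and 2 mM alpha-KG for 80 min at room temperature; remaining NADPH was read by diaphorase/resazurin fluorescence.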
Nrf2 ARE act = activates Nrf2 signaling. AREc32 ARE-luciferase reporter (MCF7-derived line), luminescence, 24 h. Potency, µM (top dose mostly 46.1 µM), for inactives: at the top dose activation, actives largely listed as activators. 410,000 compounds, 0.31% hits. AID 624171; further: potency means the concentration at half of the fitted maximal effect; % of control where 0% means no effect; nearly all actives have a fitted effect of over 65% in size
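AREc32_Fluc, 1000 cells/well, OPTI-MEM + 5% FBS, o/n 37 deg C 5% CO2; 23 nL cpd by pin tool, 24 hr; Steady-Glo 30 min RT, luminescence.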
Nrf2 inh = blocks Nrf2 signaling; 360,000 compounds, 2.1% hits; A549 ARE-Fluc reporter, luciferase luminescence, 18-24 h; Potency, µM (highest dose often 46 µM), for inactives: at the highest dose activity change, negative = inhibition, usual class: inhibitors; AID 504444; further: potency means the concentration at half of the fitted maximal effect; on the % scale 0 is the no-effect control and ±100 the full control effect; nearly all actives have a fitted effect of over 60% in size
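Reporter: ARE-Fluc in A549. Exposure: 18-24 h, 37 °C, 5% CO2, 5% FBS OPTI-MEM. Readouts: fluorescent cytotoxicity (CellTiter-Fluor), then luminescent Nrf2 signal after BugLite.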
The depositor's hits bear a star; ? = inconclusive; · = no result shown; ! = a repeat was not active; [ ] = another dose, or the depositor's remark. Rows were chosen to be rich in hits. Some 2.7% of all compounds tested hit in one or more screens of this group. Unless noted, the call rests on the fitted dose curve; in most records, active means well fitted curve in the direction sought with a large enough effect; inconclusive means small, poorly fitted or top-dose-only effect, or another doubt; inactive means no such curve, though single readings can be large; an effect the other way counts as inactive or inconclusive.

SMILES	ALOX12 inh	A549 viability	LDHA block	IDH1 R132H inh	Nrf2 ARE act	Nrf2 inh
COc1ccccc1CNC(=O)c1cccc(S(=O)(=O)N2CCN(c3ccc(F)cc3)CC2)c1	2.8%	-5.2%	2.2	8.1%	2.1%	?
O=S1(=O)C=CC(N(Cc2ccccc2)Cc2cccc(F)c2)C1 (stereo not drawn)	?	·	1.1	·	·	·
Nc1ccccc1SC(CC(=O)c1ccccc1)c1cccc([N+](=O)[O-])c1 (stereo not drawn)	?	·	0.3	11.7%	5.01µM*	·
CCN(CC)CCNC(=S)Nc1ccc2nc(N3CCCC3)cc(C)c2c1	-12.8%	5.8µM*	-0.6	2.6%	9.0%	1.5%
Cn1c(-c2ccccc2)c(C(=O)CCl)c2ccccc21	-26.1%	3.5%	-9.1	-1.6%	11.1%	-1.6%
CCOC(=O)N1CCC(NC(=O)c2cc(-c3ccc(F)cc3)[nH]c2C)CC1	0.0%	-29.0%	-1.4	1.8%	3.6%	23.1µM*
Cc1nccn1CCN(C)C(=O)c1coc(COc2cccc(C(F)(F)F)c2)n1	51.0%	·	·	·	·	·
Cc1csc(-c2ccc3cc(Cl)cc(Cl)c3n2)n1	-2.5%	·	-1.0	·	2.51µM*	·
c1ccc(CN2CCN(c3nc(-c4ccccc4)nc(-n4ccnc4)n3)CC2)cc1	·	-29.6%	0.7	0.1%	-0.3%	14.6µM*
COc1ccc(NC(=O)COCC(=O)N(c2ccccc2)c2ccccc2)cc1	-0.2%	·	10.2	·	·	·
Fc1ccc(-c2cc3c(cn2)CN(Cc2ccncc2)CCN3)cc1Cl	-7.9%[176 µM]	·	·	·	·	·
Cc1ccc(-n2c(-c3ccccc3)c[n+]3c2CCc2ccccc2-3)c(C)c1	5.7%	?	-16.8	-3.6%	10.2%	4.11µM*
Cc1ccccc1OCC(=O)Nc1ccccc1CO	2.9%	8.2%	0.2	3.5%	10µM*	·
CC(C)(C)c1ccc(C(=O)N/N=C/c2cccc3ccccc23)cc1	21.4%	·	-9.9	·	·	·
COc1cccc(-n2nnnc2SCC(=O)Nc2nc3c(s2)CCCC3)c1	-1.4%	5.9%	-10.6	-2.0%	8.1%	-9.3%
Cc1c(C(=O)N2CCCCCC2)c(S(=O)(=O)N2CCc3ccccc32)c(C)n1C	-15.6%	·	-13.6	·	·	·
NS(=O)(=O)c1ccc(CCNC(=O)CN2CCC(Cc3ccccc3)CC2)cc1	-10.6%	-9.7%	-0.9	-2.1%	2.0%	20.6µM*
CCC1CCCCN1C(=O)CSc1nnc(-c2cccs2)n1N (stereo not drawn)	5.4%	·	1.2	·	·	·
O=C(c1ccco1)N1CCN(c2nc(C3CC3)nc3c2nnn3Cc2ccccc2Cl)CC1	39.8%	0.8%	-10.1	0.8%	2.3%	16.4µM*
CCc1ccc(-c2[nH]c3c(c2-c2sc(C)c(C(=O)OC)c2O)c(=O)n(C)c(=O)n3C)cc1	-12.2%	8.5%	-1.7	·	-1.4%	2.2%
CC(=O)c1ccc(N2CCN(S(=O)(=O)c3cc4[nH]c(=O)c(=O)[nH]c4cc3C)CC2)cc1	?	-2.3%	-30.3*!	-5.0%	-0.5%	?
COc1cccc(Nc2nc(-c3ccc4c(c3)CCC(=O)N4)cs2)c1	?	·	-0.5	·	·	·
COc1ccccc1-c1nccc(NCc2ccccc2)n1	22.4µM*	·	·	·	·	·
Cc1ccc(-n2c(SCC(=O)N/N=C/c3c(C)nn(-c4ccccc4)c3C)nc3ccccc3c2=O)cc1	-19.4%	8.2µM*	-5.0	-3.0%	0.6%	?
Cc1cc(Br)ccc1NC(=O)CN(C)C(=O)COc1cccc2c1OC(C)(C)C2	3.4%	-0.5%	-4.2	3.9%	-0.2%	20.6µM*
SMILES	ALOX12 inh	A549 viability	LDHA block	IDH1 R132H inh	Nrf2 ARE act	Nrf2 inh
CCOC(=O)c1ccc(N2C(=O)c3n[nH]c(-c4cccs4)c3C2c2ccc(CC)cc2)cc1 (stereo not drawn)	?	?	-1.7	-16.4%	-3.5%	16.4µM*
Cn1nc(C(=O)NC2CCCN(Cc3ccccc3F)C2)c2ccccc2c1=O (stereo not drawn)	0.0%	-17.9%	-5.7	3.7%	2.5%	-15.5%
O=C(Nc1cc(C(F)(F)F)ccc1Cl)[C@H](O)CCc1ccccc1	·	?	-2.9	·	·	25.9µM*
Cc1nn(Cc2ccc(C(=O)Nc3ccccc3C(F)(F)F)o2)c(C)c1Br	-3.7%	-14.1%	0.0	2.7%	1.0%	?
CC1(C)CC(N2CCN(Cc3ccccc3)CC2)=CC(=[N+]2CCCCC2)C1	-10.7%	-18.9%	-43.1*	4.6%	-0.6%	18.4µM*
O=S(=O)(c1ccc(SCCOc2ccc(Cl)cc2)nc1)N1CCCC1	-22.7%	-6.6%	0.7	-3.2%	0.1%	18.4µM*
O=C(CN1CCN(c2ncccn2)CC1)N1N=C(c2cc3ccccc3o2)CC1c1ccco1 (stereo not drawn)	?	·	8.7	·	·	·
CCSc1nnc2n(C)c(=O)c3c(n12)-c1ccccc1CC31CCCCC1	0.7%	·	-4.7	·	·	·
COc1ccccc1/C=C/C(=O)N1CCN(S(=O)(=O)c2cc(C)ccc2C)CC1	191.1%	-2.3%	0.6	2.7%	-0.6%	16.4µM*
Nc1nc(N)c2c(ccc3c2ccn3Cc2cccc([N+](=O)[O-])c2)n1	?	·	-3.8	·	-4.8%	·
CC(=O)c1c(C)oc2cc(C)c(NS(=O)(=O)c3ccc(C(C)(C)C)cc3)cc12	?	·	-21.2	·	·	·
O=C(NC(=S)Nc1ccccc1N1CCOCC1)c1ccc(Br)cc1	35.5µM*	4.6%	-9.2	-15.0%	1.9%	-15.7%
CCN(CC)S(=O)(=O)c1nnc(NC(=O)COc2ccc(Cl)cc2)s1	-15.7%	0.3%	-5.7	-12.1%	0.4%	4.11µM*
O=C(c1ccco1)N1CCN(CCOCCOc2cccc3ccccc23)CC1	?	-4.8%	1.4	0.0%	3.4%	-15.3%
COCc1nnc(NC(=O)C2CC(=O)N(c3ccc(C)c(Cl)c3)C2)s1 (stereo not drawn)	?	0.0%	0.1	1.4%	0.0%	4.3%
Cc1ccc(Oc2cc([N+](=O)[O-])cc3c2C(=O)Nc2ccccc2O3)cc1	-18.8%	-8.0%	-8.2	0.5%	9.9%	14.6µM*
CCNc1c(NC(=O)NCCCOC)c(=O)oc2ccccc12	-5.5%	·	6.8	·	·	·
CCCCCN(C(=O)CCC(=O)OCC(=O)c1ccc(C(C)CC)cc1)c1c(N)n(CCCC)c(=O)[nH]c1=O (stereo not drawn)	·	?	0.0	-17.6%	5.8%	10.3µM*
Cc1ccc(NC(=O)C2CCN(S(=O)(=O)c3c(C)noc3/C=C/c3ccco3)CC2)nc1	?	-1.4%	-11.0	-3.9%	19.4%	16.4µM*
CCn1cnc2c1c(=O)n(CC(=O)NC(C)c1ccco1)c(=O)n2Cc1ccccc1 (stereo not drawn)	?	·	-4.1	·	·	·
COc1cc(CNc2ccc3c(c2)CCC3)cc(OC)c1O	1.12µM*	-1.3%	-5.1	4.9%	2.2%	28.8%
CCCN1/C(=C2/SC(=S)N(CC)C2=O)C=Cc2ccccc21	-11.4%	18.4µM*	-2.8	3.5%	0.7%	?
CCC(=O)Nc1c(S(=O)(=O)c2ccc(OC)cc2)c(C)c(C)n1C(C)C	13.4%	·	-0.4	·	·	·
O=C(O)c1cccc(-n2cccc2/C=C2/NC(=O)N(c3ccc(Cl)cc3)C2=O)c1	7.94µM*	-11.2%	-20.5	-1.4%	-0.2%	?
CC1=NN(c2ccc([N+](=O)[O-])cc2)C(=O)C1[N+](=O)[O-] (stereo not drawn)	-28.3%	·	·	·	·	·

Screening data: PubChem BioAssay, National Center for Advancing Translational Sciences (NCATS)
